Experimental findings from PubChem BioAssay (Tox21) are described below.

Molecules are shown by their SMILES. Inconclusive results are not listed. A call without a number means that no potency is given here. Active and inactive are the calls of the source. Calls come from the whole dose curve; as a rule, active = well fitted cell-killing curve with a large enough effect in the repeat runs; inconclusive = weak or mixed curves, or effect the other way; inactive = no such curve, though single readings can be large or run the other way.
Potency is the fitted concentration of half-maximal effect.

The test in a line: Caspase-3/7 induction in CHO-K1 cells by small molecules, qHTS cell viability counter screen (AID 1346979). Note: nearly all actives have a fitted effect of over 35% in size. The settings on record: CellTiter-Fluor fluorescence, 17 h; series mostly up to 92.4 µM. The source says: National Center for Advancing Translational Sciences [NCATS]
NIH Chemical Genomics Center [NCGC]
U.S. Environmental Protection Agency [EPA]
National Institutes of Environmental Health Sciences [NIEHS]
National Toxicology Program [NTP]
U.S. Food and Drug Administration [FDA]
Apoptosis is a process of programmed cell death and plays a central role in the development of multicellular organisms. It is a highly regulated process and induces cell death by activating caspases, which are the members of cysteine aspartic acid-specific protease (caspase) family. Caspases involved in apoptosis are classified by their mechanism of action as initiator caspases (caspase-2, -8, -9 and -10) and executioner caspases (caspase-3, -6, and -7). Inhibition of apoptosis results in number of cancers, autoimmune diseases, inflammatory diseases and viral infection. To identify small molecule compounds that induce apoptosis, a homogeneous, luminescent Caspase-Glo 3/7 assay was used. Wild type CHO-K1 cells were used to screen Tox21 libraries for identifying caspase-3/7 activity inducers. Also cytotoxicity of the compounds was tested in parallel by measuring the cell viability using CellTiter-Fluor assay system in the same wells.
Tox21 Assay Protocol Summary:
CHO-K1 cells were dispensed at 1,500 per well in 5uL of culture medium into white solid bottom 1536-well plates (Corning Life Sciences, Corning, NY) using a Multidrop Combi (Thermo Scientific, Waltham, MA) dispenser. The assay plates were incubated at 37 C and 5% CO2 for 5hr, and then 23nL of compounds dissolved in DMSO and positive control were transferred using a Pintool station (Wako, San Diego, CA). The assay plates were incubated at 37C and 5% CO2 for 17hr. For cytotoxicity read, after 16hr incubation at 37C, 1uL CellTiter-Fluor reagent (Promega Corporation, Madison, WI) was added to each well of the assay plates using Flying Reagent Dispenser (FRD, Aurora Discovery, San Diego, CA). After 1hr incubation at 37C and 5% CO2, the fluorescence signal was quantified using a ViewLux plate reader (PerkinElmer, Shelton, CT).
(Quantitative high-throughput screening tests each substance at several concentrations.)
Consider `C=C(C)C(=O)OCCO`, for which the Potency result is “inactive”. On to `CC(C)Cc1ccc(C(C)C(=O)OCc2ccccn2)cc1` (stereo not given), for which the Potency entry was “inactive”. For `CCCCC/C=C\C/C=C\CCCCCCCC(=O)NC(C)c1ccccc1` (stereo not given), the Potency is 26.6 µM (active). Turning to `ClCCOCCOCCCl`, the Potency result was “inactive”. On the same count and under the same terms, the figure for `CCc1c(C(=O)NN2CCCCC2)nn(-c2ccc(Cl)cc2Cl)c1-c1ccc(Br)cc1` is 27.3 µM (active); for `c1ccc(C(O[C@H]2CCCN(CCc3ccc4c(c3)OCO4)C2)c2ccccc2)cc1` it is “inactive”; for `CC(C)Nc1ccc(NC(C)C)c2c1C(=O)c1ccccc1C2=O` it is 25.3 µM (active). Still for that read-out and setting: then `c1cc(CCCc2ccncc2)ccn1`, with “inactive”. With `Cc1cccc(Nc2ccccc2)c1`, the Potency entry is “inactive”. Same read-out and setting: then `COc1ccnc(CS(=O)c2nc3ccc(OC(F)F)cc3[nH]2)c1OC` (stereo not given), with “inactive”; and `Cc1cc(C(=O)O)ccc1[N+](=O)[O-]`, with “inactive”; and `COC(=O)c1ccc(I)cc1S(=O)(=O)NC(=O)Nc1nc(C)nc(OC)n1`, with “inactive”. Still for that read-out and setting: the entry for `Cc1cc(N)c2cc(NC(=O)Nc3ccc4nc(C)cc(N)c4c3)ccc2n1` is “inactive”; for `CC1=CC[C@H](C(C)C)C=C1` it is “inactive”; for `CCN(CC)c1ccc2c(-c3ccccc3C(=O)O)c3ccc(=[N+](CC)CC)cc-3oc2c1` it is 2.17 µM (active). As to `C=C1[C@H]2CC[C@@H]3[C@H]2C(C)(C)CCC[C@]13C`, the Potency result is “inactive”. The same measure, in the same setting: then `C=C1C(=C/C=C2\CCC[C@]3(C)[C@@H]([C@H](C)/C=C/[C@@H](O)C4CC4)CC[C@@H]23)C[C@@H](O)C[C@@H]1O`, with 18.8 µM (active); and `CCOC(=O)c1cccnc1`, with “inactive”.

In the case of `CC(=O)c1cccc([N+](=O)[O-])c1`, the Potency result was “inactive”. Regarding `O=C1OC(=O)C2C3C=CC(C3)C12` (stereo not given), the Potency entry was “inactive”. On the same count and under the same terms, then `c1ccc(-c2ccccn2)nc1`, with “inactive”; and `Nc1cccc([N+](=O)[O-])c1`, with “inactive”; and `Cc1ccc(N=Nc2c(O)c(C(=O)O)cc3ccccc23)c(S(=O)(=O)O)c1`, with 23.6 µM (active).

As to `NCC(=O)CCC(=O)O`, the Potency entry was “inactive”. In the case of `Nc1ccc(N)c2c1C(=O)c1ccccc1C2=O`, the Potency was 24.3 µM (active).

For `CNC(=O)CN(CCN(CCN(CC(=O)[O-])CC(=O)NC)CC(=O)[O-])CC(=O)[O-].O.[Gd+3]`, the Potency result is “inactive”. Turning to `C[N+](C)(C)CCOC(=O)CCC(=O)OCC[N+](C)(C)C`, the Potency entry was “inactive”.

For the molecule `Cc1oc2c(NC(=O)c3c(Cl)cccc3Cl)cccc2c1C(C)(C)O`, the Potency is 61.1 µM (active). Same read-out and setting: the entry for `CCOC(=O)C(O)c1ccccc1` (stereo not given) is “inactive”. On the same count and under the same terms, the entry for `CCOCC(O)COc1ccc(NC(=O)CC[S+](C)C)cc1` (stereo not given) is “inactive”; for `C[C@@H]1C[C@H]2[C@@H]3CCC4=CC(=O)C=C[C@]4(C)[C@@]3(F)[C@@H](O)C[C@]2(C)[C@@]1(O)C(=O)COC(=O)c1ccncc1` it is “inactive”; for `NC(=O)C(c1ccccc1)(c1ccccc1)[C@@H]1CCN(CCc2ccc3c(c2)CCO3)C1` it is “inactive”. Turning to `CCC(C)c1cc(C(C)(C)C)c(O)c(C(C)(C)C)c1` (stereo not given), the Potency entry is “inactive”.

Consider `CCO[C@H](Cc1ccc(OCCc2ccc(OS(C)(=O)=O)cc2)cc1)C(=O)O`, for which the Potency entry was “inactive”. On to `CCc1cc(C2=C(C(=O)O)N(c3ccccc3C(F)(F)F)S(=O)(=O)c3ccccc32)cc2c1OCO2`, for which the Potency was 30.3 µM (active). As to `CC(C)(C)OCC1CO1` (stereo not given), the Potency entry is “inactive”. The same measure, in the same setting: then `CC(=O)[O][Al]`, with “inactive”. For the molecule `NCC(=O)O`, the activity change, negative = cytotoxicity was 7.68% [at 19 µM] (inactive).

Consider `CCC(Cl)CCC(Cl)C(Cl)CC(Cl)C(Cl)C(Cl)CCl` (stereo not given), for which the Potency entry is “inactive”.

With `COc1ccc(C(=O)Nc2nc3ccccc3c(NCc3ccccc3)c2C#N)cc1`, the Potency was 19.3 µM (active).
